# Only some compounds are listed: those with a hit (about 3.8% of all), similar ones and a draw of the others.
# ERK AVP block: vasopressin-driven ERK pathway inhibition | HEK293-V1b, vasopressin-stimulated pERK AlphaScreen | Potency, µM (series often up to 57.5 µM), without a hit: at the highest dose activity, negative = inhibition, usual class: inhibitors | 72,000 compounds, 0.99% hits; further: potency means the concentration at half of the fitted maximal effect; on the % scale 0 is the no-effect control and ±100 the full control effect; nearly all actives have a fitted effect of over 55% in size
#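 V1b-HEK293 cells; cpd 30 min 37C; 25 nM vasopressin 5 min; lyse 10 min; AlphaScreen beads 5 hr RT. Normalized to DMSO basal and 25 nM vasopressin; AC50 by Hill fit.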
# GFP derepression: derepresses silenced GFP locus in mouse C127i cells; mouse C127i GFP locus derepression, cytometry, 30 h; AID 597; 68,000 compounds, 0.09% hits; Potency, µM (highest dose often 46.1 µM), inactives show at the highest dose GFP derepression (activation); further: % of control where 0% means no effect
#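 Locus derepression in mouse mammary C127i cells whose integrated CMV-GFP reporter is normally silent; GFP expression after 30 h compound treatment was quantified by counting fluorescent cells.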
# TSHR agonist: activates the human thyroid stimulating hormone receptor. 73,000 compounds, 0.48% hits. HEK293-CNG-TSHR cells (CNG channel as cAMP sensor), membrane potential dye, cAMP. Potency, µM (highest dose often 57.1 µM), without a hit: at the highest dose activation, hits mostly activators; active means well fitted activation curve with a large enough effect in the main read-out, with a control signal flat, not every such curve was filed as active; inconclusive means small, poorly fitted or top-dose-only effect, or a change in a side signal; inactive means no such curve, though single readings can be large or run the other way; % of control where 0% means no effect;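 further: the control signal comes from parental cells without the receptor; potency means the concentration at half of the fitted maximal effect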
# Target sequence (P16473 whole entry, looked up): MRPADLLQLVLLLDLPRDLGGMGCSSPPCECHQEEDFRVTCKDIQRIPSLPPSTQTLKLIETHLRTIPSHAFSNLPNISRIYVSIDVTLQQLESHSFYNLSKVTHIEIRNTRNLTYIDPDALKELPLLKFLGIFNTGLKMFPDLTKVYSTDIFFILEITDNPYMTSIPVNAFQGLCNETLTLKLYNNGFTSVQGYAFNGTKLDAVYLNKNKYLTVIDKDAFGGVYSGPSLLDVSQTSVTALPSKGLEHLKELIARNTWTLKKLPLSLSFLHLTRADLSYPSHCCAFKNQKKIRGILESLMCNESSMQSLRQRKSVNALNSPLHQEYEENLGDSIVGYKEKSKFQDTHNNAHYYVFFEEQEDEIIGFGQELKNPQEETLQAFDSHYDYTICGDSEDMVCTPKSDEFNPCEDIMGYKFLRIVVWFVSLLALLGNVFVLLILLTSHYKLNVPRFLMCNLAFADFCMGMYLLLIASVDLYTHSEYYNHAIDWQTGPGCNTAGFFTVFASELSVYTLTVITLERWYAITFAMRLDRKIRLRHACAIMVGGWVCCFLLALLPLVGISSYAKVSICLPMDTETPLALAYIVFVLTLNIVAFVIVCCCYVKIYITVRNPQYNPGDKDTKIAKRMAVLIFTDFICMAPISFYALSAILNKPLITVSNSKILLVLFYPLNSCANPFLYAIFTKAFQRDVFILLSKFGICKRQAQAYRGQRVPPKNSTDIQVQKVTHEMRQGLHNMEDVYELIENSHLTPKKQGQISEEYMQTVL
#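 HEK 293 cells stably expressing TSHR and a modified CNG channel, with CNG-only parental cells as counterscreen, were preloaded 60 min at room temperature with membrane potential dye containing 100 uM RO 20-1724. Compound exposure was 30 min, and depolarization was read as fluorescence at 590 nm.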
# HEK293 cAMP ctrl: counter-screen for TSHR agonists: cAMP increase in parental HEK293 | parental HEK293 CNG cAMP sensor, membrane potential fluorescence | Potency, µM (titrated, usually from 57.1 µM), without a hit: at the top dose activation, usual class: activators | 73,000 compounds, 2.5% hits; further: potency means the concentration at half of the fitted maximal effect; % of control where 0% means no effect; nearly all actives have a fitted effect of over 55% in size
#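 Parental HEK 293 cells stably expressing a modified CNG channel (no TSHR) report cAMP rise as membrane depolarization. Membrane potential dye with 100 uM RO 20-1724 was loaded for 60 min at room temperature, then compound added for 30 min; fluorescence read at 590 nm.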
# UbGFP stabilizer: proteasome inhibitors stabilizing ubiquitin-GFP reporter; Ubiquitin-GFP reporter cells, proteasome inhibition, GFP fluorescence; response scale: untreated = 0%, 10 µM MG-132 = 100%; Potency, µM (highest dose often 45.9 µM), inactives show top-dose activation (GFP accumulation), hits mostly activators; 67,000 tested, under 10 active; AID 526; active means well fitted activation curve with a large enough effect, not every such curve was filed as active; inconclusive means small, poorly fitted or top-dose-only effect, or another doubt; inactive means no such curve, though single readings can be large or run the other way; further: potency means the concentration at half of the fitted maximal effect
#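 U2OS cells expressing ubiquitin(G76V)-GFP, seeded overnight in 0.5% FBS medium, then treated 4 hr at 37 C across 46 uM to 2.9 nM. GFP-positive cells counted by laser cytometry (488 ex/515 em); %activity scaled between basal and 10 uM MG-132.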
# HBB splicing: alters splicing of the hemoglobin beta chain. HBB splicing reporter cell assay, activation; EGFP reporter with mutant IVS2-654 intron; response scale: normalised to 500 nM splice-correcting PNA. Potency, µM (top dose mostly 46.1 µM), without a hit: at the top dose activation, usual class: activators. 65,000 compounds, 0.06% hits; further: potency means the concentration at half of the fitted maximal effect; 0% is about no effect
#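 HeLa cells stably expressing EGFP interrupted by mutant beta-globin intron 2 (IVS2-654), 500/well in 2% FCS. Treated with compound for 2 days at 37C. Splicing correction scored as total well GFP intensity (488 nm excitation, 500-520 nm emission); 500 nM antisense PNA served as control.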
# Starred values were filed as active, the others as inactive; u = inconclusive; x = not tested or not shown; [ ] = dose if it differs, or a comment. Unless noted, the call rests on the fitted dose curve; in most records, active means well fitted curve in the direction sought with a large enough effect; inconclusive means small, poorly fitted or top-dose-only effect, or another doubt; inactive means no such curve, though single readings can be large; an effect the other way counts as inactive or inconclusive.
SMILES,ERK AVP block,GFP derepression,TSHR agonist,HEK293 cAMP ctrl,UbGFP stabilizer,HBB splicing
N#CC1=C(N)Oc2n[nH]c(-c3ccc(F)cc3)c2C1c1ccncc1 (stereo not given),-15.8%,-2.0%,1.6%[11.4 µM],-4.7%,-0.9%,0.0%
N=C(C[C@@H](O)COc1ccccc1-c1ccccc1)N1CCCCC1,18.5%,0.5%,u,31.6µM*,-1.2%,x
Nc1nc2ncc(=O)[nH]c2c(=O)[nH]1,2.1%,x,x,x,x,x
O=c1c(-c2ccc(F)cc2)nc2cncnc2n1C1CC1,u,2.7%[9.22 µM],2.4%,10.7%,11.9%,-0.8%
CCNc1nc(NC(C)C)nc(N(C#N)CCOc2ccc(Cl)cc2Cl)n1,45.8%,3.4%,u,31.6µM*,-4.5%,0.1%
CN(C)c1ncnc2ccc(-c3cccc(C#N)c3)cc12,-18.4%,-0.4%[9.22 µM],11.8%,6.1%,0.4%,-0.3%
Cc1ccccc1CS(=O)(=O)Cc1ccc(C(=O)NCCCN2CCCC2=O)o1,0.9%,4.3%,u,3.98µM*,-8.6%,7.3%[0.369 µM]
CN(Cc1ccco1)c1nc(-c2ccccc2Cl)nc2ccccc12,13.2%,2.2%[9.22 µM],18.4%,23.4%,-1.9%,1.7%
O=C(Nc1ccc(N2CCOCC2)cc1)NC1CCCCC1,x,x,16.7%,-11.5%,x,x
COc1ccccc1-c1nc(N(C)Cc2ccco2)c2ccccc2n1,-28.6%,-4.8%[9.22 µM],u,25.1µM*,12.2%,-2.4%
Nc1ccc(-c2nc3ccccc3[nH]2)cc1,x,x,-11.8%,-14.0%,1.1%,-0.3%
C=CC[C@@H]1C=C[C@H](O/N=C(\C)CCN2CCCCc3nc(C)c(C)cc32)[C@H](CO)O1,-7.3%[11.5 µM],x,-5.2%[11.4 µM],9.3%[11.4 µM],x,3.4%[9.22 µM]
N#CC1=C(N)Oc2n[nH]c(-c3ccncc3)c2C1c1ccsc1 (stereo not given),10µM*,-2.0%,1.3%,4.9%,0.7%,5.0%[1.84 µM]
COc1ccccc1CN(Cc1cc2cc(C)ccc2[nH]c1=O)Cc1nnnn1Cc1ccco1,-21.0%,u,u,20µM*,5.5%,-0.8%
Cc1cc(OCCCCCNCCO)cc(C)c1Cl,39.8µM*,0.0%,7.1%[11.4 µM],8.2%[11.4 µM],24.4%[9.17 µM],0.8%[0.0738 µM]
CCCC(C(=O)NCc1ccco1)N(C(=O)CNS(=O)(=O)c1ccccc1)c1ccccc1OC (stereo not given),25.5%,0.0%,u,25.1µM*,4.8%,x
COc1cccc([C@H]2Oc3ccc(OC)cc3/C(=N\OC[C@@H](O)[C@@H]3O[C@@H]4OC(C)(C)O[C@@H]4[C@H]3O)[C@@H]2O)c1,11.1%[11.5 µM],x,-7.8%[11.4 µM],0.8%[11.4 µM],x,0.6%[9.22 µM]
N#CC1=C(N)Oc2n[nH]c(-c3cccs3)c2C1c1ccoc1 (stereo not given),u,0.0%,10.1%,20.0%,-2.5%,1.7%
CCCCNC(=O)CS(=O)Cc1nc(-c2ccc(C)cc2)oc1C (stereo not given),-4.7%,x,u,u,-7.4%,-0.4%
O=C(c1cccc(F)c1)N1CCC2(CC1)CN(c1ccccn1)C2,-9.0%,-4.5%[9.22 µM],0.5%,10.6%,3.5%,0.2%
COc1cc(COc2cc(N)c(Cl)cc2C(=O)CCC2CCN(CCNS(C)(=O)=O)CC2)cc(OC)c1,-9.3%,2.8%,-23.8%,-16.8%,-7.0%,x
CCOc1cc(C(=O)Nc2ccc3c(c2)OCO3)ccc1OC(F)F,20µM*,0.3%,3.6%,14.8%,1.8%,-4.2%
COCCN1C=C(C(=O)OC)C(c2ccc(OC)c(OC)c2)C(C(=O)OC)=C1,-6.9%,5.0%,0.2%,6.2%,3.1%,3.4%
O=c1ccc2c(OCCCCc3ccccc3)c3ccoc3cc2o1,83.3%,1.1%,u,25.1µM*,0.0%,0.2%
CCC(C)(C)n1nnnc1C(c1ccc(C)cc1)N1CCN(Cc2cccnc2)CC1 (stereo not given),-9.5%,0.0%,7.8%,28.8%,10.2%,0.2%[57.5 µM]
SMILES,ERK AVP block,GFP derepression,TSHR agonist,HEK293 cAMP ctrl,UbGFP stabilizer,HBB splicing
CC(C)N(Cc1ccccc1)C(=O)COC(=O)c1ccc2c(c1)OCCO2,20.8%,1.1%,u,u,-1.7%,-2.3%
c1ccc(-c2noc(CSc3nnnn3-c3ccccc3)n2)cc1,5.7%,5.4%,u,u,-11.0%,-0.3%
c1coc(Cn2c(-c3ccco3)nc3ccccc32)c1,-11.6%,1.9%,u,u,0.0%,x
Cc1ccc(-c2noc(CCC(=O)NC3CCCc4ccccc43)n2)cc1 (stereo not given),11.2%,-2.9%,u,31.6µM*,0.0%,-1.0%
OC[C@@H]1O[C@H](O)[C@@H](Cl)[C@H](O)[C@@H]1O,-6.7%,4.0%,-5.6%,-2.3%,4.9%,-0.2%
O=S(=O)(c1ccccc1)c1nc(-c2ccco2)oc1NCc1ccco1,u,1.6%,17.8%,15.9%,-1.6%,-0.5%
N#CCSc1nnc(Cc2cccc3ccccc23)n1C1CCCCC1,-6.8%,1.1%,u,15.8µM*,-3.4%,-2.6%
C=COCCn1c(-c2nonc2N)nc2ccccc21,-0.3%,-2.3%,u,25.1µM*,27.6%,1.3%
CCOC(=O)CCN1C(=O)[C@H]2[C@H]3[C@H](O)[C@H](O)C/C(=N/OCC(C)C)[C@H]3CC[C@@H]2C1=O,6.5%[11.5 µM],x,-2.4%[11.4 µM],-3.7%[11.4 µM],x,-0.1%[9.22 µM]
CN(C)c1ccc(-c2ccc3ncnc(NC4CC4)c3c2)cc1,u,-0.5%[9.22 µM],1.4%,-10.9%,-2.9%,1.1%
c1ccc(-c2c3ccccc3nc3[nH]c4ccccc4c23)cc1,11.3%,x,u,10µM*,x,-0.2%
O=C(c1ccccc1)c1ccccc1C(=O)N1CCCC1,-0.9%,5.9%,23.3%,5.2%,2.9%,-0.8%
Nc1ccc(-c2nc3ccc(-c4nc5ccc(N)cc5[nH]4)cc3[nH]2)cc1,12.6µM*,x,x,x,x,x
O=C(O)C1CCCN1S(=O)(=O)c1cccc2cccnc12 (stereo not given),x,x,1.3%,3.0%,3.3%,-0.6%
CC(NC(=O)C(C)(C)C)c1nc2ccccc2n1C (stereo not given),-3.6%,1.2%,-1.6%[11.4 µM],2.6%,-5.6%,-2.5%
COC(=O)c1ccccc1NC(=O)c1cnn2c(C(F)F)cc(C3CC3)nc12,3.5%,8.6%,u,15.8µM*,6.7%,-2.0%
CC(C)(C)C1CCC2(CC1)CCN(CCCN1CCOCC1)CC2,10.4%[11.5 µM],-4.3%[9.22 µM],15.3%[11.4 µM],14.8%[11.4 µM],0.6%[9.17 µM],2.2%[9.22 µM]
Cc1cccc2sc(NC(=O)Cn3cccc3)nc12,25.1µM*,1.9%,-6.8%,10.1%,2.9%,-1.3%
CCOc1ccc(N(CC(=O)NCc2ccc(F)cc2)S(=O)(=O)c2c(C)noc2C)cc1,-8.6%,0.0%,13.0%,7.6%,14.7%,0.5%
